Screen size: about 5,500 compounds; about 2,000 (36%) were called active. About 18% were inconclusive and are not listed. No stated cut-off is given here; in the data, active means normalized growth mostly below about 0.91 (no sharp cut-off); inconclusive means no clear call, values can overlap the other calls; inactive means mostly above about 0.92. Some of the results follow.
Assay: chemical genetic growth profiling, strain panel (AID 1159580);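 further: tested at 20 µM; growth read once vehicle control cultures reached saturation at 30 °C; 1 = growth at the plate median or of vehicle wells; lower values mean less growth of the strain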
Conditions: growth OD

Measured: normalized growth

COc1ccc2c(c1)OC[C@@H](Cc1ccc(OC)c(OC)c1)[C@@H]2O
active: S. cerevisiae deletion strains, locus YKR001C, strain vps1, hits give low values 0.892 | S. cerevisiae deletion strains, locus YLR262C, strain YPT6 (second series), hits give low values 0.831
inactive: S. cerevisiae deletion strains, locus YJR075W, strain HOC1, hits give low values 0.951 | S. cerevisiae deletion strains, locus YKL009W, strain mrt4, hits give low values 0.985 | S. cerevisiae deletion strains, locus YKL068W, hits give low values 0.988 | S. cerevisiae deletion strains, locus YKL085W, strain MDH1 (second series), hits give low values 0.956 | S. cerevisiae deletion strains, locus YKL085W, strain MDH1, hits give low values 0.956 | S. cerevisiae deletion strains, locus YKL160W, strain elf1, hits give low values 1 | S. cerevisiae deletion strains, locus YKL190W, strain CNB1, hits give low values 1 | S. cerevisiae deletion strains, locus YKR026C, strain gcn3, hits give low values 0.992 | S. cerevisiae deletion strains, locus YKR091W, strain srl3, hits give low values 0.988 | S. cerevisiae deletion strains, locus YLL001W, strain dnm1, hits give low values 0.99 | S. cerevisiae deletion strains, locus YLL026W, hits give low values 0.995 | S. cerevisiae deletion strains, locus YLL041C, strain sdh2, hits give low values 0.989 | S. cerevisiae deletion strains, locus YLR027C, strain aat2, hits give low values 0.989 | S. cerevisiae deletion strains, locus YLR039C, strain RIC1, hits give low values 0.749 | S. cerevisiae deletion strains, locus YLR058C, strain SHM2, hits give low values 0.997 | S. cerevisiae deletion strains, locus YLR102C, strain apc9, hits give low values 0.987 | S. cerevisiae deletion strains, locus YLR113W, strain HOG1, hits give low values 0.875 | S. cerevisiae deletion strains, locus YLR221C, strain rsa3, hits give low values 1.01 | S. cerevisiae deletion strains, locus YLR258W, strain gsy2, hits give low values 0.979 | S. cerevisiae deletion strains, locus YLR262C, strain YPT6, hits give low values 0.805 | S. cerevisiae deletion strains, locus YLR268W, strain sec22, hits give low values 0.999 | S. cerevisiae deletion strains, locus YLR320W, strain mms22, hits give low values 0.971 | S. cerevisiae deletion strains, locus YLR330W, strain CHS5, hits give low values 0.993 | S. cerevisiae deletion strains, locus YLR342W, strain FKS1 (second series), hits give low values 0.958 | S. cerevisiae deletion strains, locus YLR342W, strain FKS1, hits give low values 0.973 | S. cerevisiae deletion strains, locus YLR357W, strain rsc2, hits give low values 0.998 | S. cerevisiae deletion strains, locus YLR370C, strain arc18, hits give low values 1 | S. cerevisiae deletion strains, locus YLR371W, strain rom2, hits give low values 0.985 | S. cerevisiae deletion strains, locus YLR384C, strain iki3, hits give low values 0.982 | S. cerevisiae deletion strains, locus YLR418C, strain cdc73, hits give low values 1.01 | S. cerevisiae deletion strains, locus YML016C, strain PPZ1, hits give low values 1 | S. cerevisiae deletion strains, locus YML032C, strain rad52, hits give low values 0.981 | S. cerevisiae deletion strains, locus YML120C, strain ndi1, hits give low values 0.986 | S. cerevisiae deletion strains, locus YML124C, strain tub3, hits give low values 0.988 | S. cerevisiae deletion strains, locus YMR058W, strain fet3, hits give low values 1.01 | S. cerevisiae deletion strains, locus YMR078C, strain ctf18, hits give low values 0.986 | S. cerevisiae deletion strains, locus YMR125W, strain sto1, hits give low values 1.01 | S. cerevisiae deletion strains, locus YMR129W, hits give low values 0.985 | S. cerevisiae deletion strains, locus YMR205C, strain PFK2, hits give low values 0.955 | S. cerevisiae deletion strains, locus YMR223W, strain ubp8, hits give low values 0.987 | S. cerevisiae deletion strains, locus YMR231W, strain pep5, hits give low values 0.987 | S. cerevisiae deletion strains, locus YMR263W, strain SAP30, hits give low values 1.01 | S. cerevisiae deletion strains, locus YMR307W, strain GAS1, hits give low values 0.945 | S. cerevisiae deletion strains, locus YNL067W, strain RPL9B, hits give low values 1.01 | S. cerevisiae deletion strains, locus YNL071W, strain lat1, hits give low values 0.994 | S. cerevisiae deletion strains, locus YNL128W, strain TEP1, hits give low values 1.01 | S. cerevisiae deletion strains, locus YNL153C, strain GIM3, hits give low values 1.01 | S. cerevisiae deletion strains, locus YNL183C, strain NPR1, hits give low values 0.933 | S. cerevisiae deletion strains, locus YNL209W, strain ssb2, hits give low values 1.01 | S. cerevisiae deletion strains, locus YNL233W, strain BNI4, hits give low values 0.978 | S. cerevisiae deletion strains, locus YNL248C, strain rpa49, hits give low values 1.01 | S. cerevisiae deletion strains, locus YNL250W, strain rad50, hits give low values 1 | S. cerevisiae deletion strains, locus YNL271C, strain bni1, hits give low values 0.992 | S. cerevisiae deletion strains, locus YNL298W, strain CLA4, hits give low values 0.992 | S. cerevisiae deletion strains, locus YNL307C, strain MCK1, hits give low values 0.953 | S. cerevisiae deletion strains, locus YNL322C, strain KRE1 (second series), hits give low values 0.967 | S. cerevisiae deletion strains, locus YNL322C, strain KRE1, hits give low values 0.999 | S. cerevisiae deletion strains, locus YNR049C, strain mso1, hits give low values 0.99 | S. cerevisiae deletion strains, locus YNR052C, strain pop2, hits give low values 0.977 | S. cerevisiae deletion strains, locus YOL006C, strain TOP1, hits give low values 0.993 | S. cerevisiae deletion strains, locus YOL147C, strain pex11, hits give low values 0.985 | S. cerevisiae deletion strains, locus YOR001W, strain rrp6, hits give low values 1.01 | S. cerevisiae deletion strains, locus YOR061W, strain CKA2, hits give low values 1 | S. cerevisiae deletion strains, locus YOR069W, strain VPS5, hits give low values 0.992 | S. cerevisiae deletion strains, locus YOR070C, strain gyp1, hits give low values 0.998 | S. cerevisiae deletion strains, locus YOR080W, strain dia2, hits give low values 0.974 | S. cerevisiae deletion strains, locus YOR083W, strain WHI5, hits give low values 0.987 | S. cerevisiae deletion strains, locus YOR106W, strain vam3, hits give low values 1.02 | S. cerevisiae deletion strains, locus YOR136W, strain idh2, hits give low values 0.991 | S. cerevisiae deletion strains, locus YOR144C, strain elg1, hits give low values 0.987 | S. cerevisiae deletion strains, locus YOR184W, strain ser1, hits give low values 0.952 | S. cerevisiae deletion strains, locus YOR231W, strain MKK1, hits give low values 0.976 | S. cerevisiae deletion strains, locus YOR265W, strain rbl2, hits give low values 1.01 | S. cerevisiae deletion strains, locus YOR270C, strain vph1, hits give low values 1.01 | S. cerevisiae deletion strains, locus YOR290C, strain snf2, hits give low values 1 | S. cerevisiae deletion strains, locus YOR316C, strain cot1, hits give low values 0.99 | S. cerevisiae deletion strains, locus YPL051W, strain arl3, hits give low values 0.982 | S. cerevisiae deletion strains, locus YPL055C, strain LGE1, hits give low values 0.996 | S. cerevisiae deletion strains, locus YPL078C, strain atp4, hits give low values 1.01 | S. cerevisiae deletion strains, locus YPL106C, strain sse1, hits give low values 0.99 | S. cerevisiae deletion strains, locus YPL240C, strain hsp82, hits give low values 0.995 | S. cerevisiae deletion strains, locus YPL241C, strain CIN2, hits give low values 0.998 | S. cerevisiae deletion strains, locus YPL256C, strain CLN2, hits give low values 0.983 | S. cerevisiae deletion strains, locus YPR119W, strain clb2, hits give low values 0.983 | S. cerevisiae deletion strains, locus YPR141C, strain kar3, hits give low values 0.995 | S. cerevisiae deletion strains, locus YPR163C, strain tif3, hits give low values 0.995 | S. cerevisiae deletion strains, locus YPR167C, strain met16, hits give low values 0.985 | S. cerevisiae deletion strains, strain wtn01, hits give low values 0.982 | S. cerevisiae strains, strain wild type, hits give low values 1.01

Source: PubChem BioAssay AID1159580 (chemical genetic matrix, 2015)
